From PubChem BioAssay AID463173 (ICCB-Longwood Screening Facility, Harvard Medical School, 2010)
In all, about 52,000 compounds went through this assay and about 4,300 (8.3%) were called active. Cut-off read from the data, not from the text of the source: active = survival mostly below about 52% (no sharp cut-off); inactive = mostly above about 56%. The full list was thinned out, with actives kept by preference.

System: DeltatarO mutant
Assay: growth inhibition of S. aureus wild type versus tarO mutant, primary screen, teichoic acid synthesis inhibitors, RN4220, OD600 (AID 463173)
Settings: OD600, 18 h, hits give low values, screened at 18.75 µg/mL (by protocol)

Compound	survival
COc1ccc(NC(=O)c2ccc(COc3ccccc3OC)o2)cc1OC	61% (inactive)
CCCCc1ccc(NC(=O)c2ccc3c(c2)CCN3S(=O)(=O)CC)cc1	38% (active)
O=C(NCc1ccccc1)c1cnc2sc(N3CCCC3)nn2c1=O	77% (inactive)
N=c1n(CC(=O)O)c2ccccc2n1Cc1ccccc1	84% (inactive)
CCOC(=O)c1ccc(NC(=O)C2=C(C)C(=O)OC23CCCCCC3)cc1	81% (inactive)
Cc1ccccc1CCNC(=O)c1ccc2c(c1)nc1n2CCOC1	84% (inactive)
CCc1ccc(NC(=O)CC2C(=O)N(c3cccc(C)c3)C(=O)N2Cc2ccco2)cc1 (configuration not stated)	118% (inactive)
C1=C(c2cccs2)OC(c2cccs2)=CC1c1cccs1	52% (inactive)
Cc1ccc(NC(=O)Nc2nc3c(s2)CCCCCC3)cc1C	69% (inactive)
COc1ccccc1CNC(=O)CCC1N=C2c3ccccc3N=C(SCc3ccc(C)cc3)N2C1=O (configuration not stated)	112% (inactive)
CCCOc1ccc(OC(=O)c2c(-c3ccccc3Cl)noc2C)cc1	84% (inactive)
COc1ccc(NC(=O)Cn2cc(C(=O)c3ccc(C)c(C)c3)c(=O)c3cc(OC)ccc32)cc1	72% (inactive)
Cc1ccc(Cl)cc1N1CCN(C(=O)CCSCc2ccccc2F)CC1	89% (inactive)
CC(C)C(NS(=O)(=O)c1ccccc1)C(C)C	97% (inactive)
COc1ccc(-c2[nH]c3ccccc3c2SCCNC(=O)c2cc(OC)c(OC)c(OC)c2)cc1	62% (inactive)
Cc1ccc(CCNC(=O)c2cc3sccc3n2Cc2ccc(F)cc2)cc1	87% (inactive)
NC(=O)Cn1c(-c2nonc2N)nc2ccccc21	62% (active)
Cc1cc(NC(=O)c2cc(-c3ccc(Cl)c(Cl)c3)on2)n(-c2ccccc2)n1	63% (inactive)
CCCCN(CC)C(=O)CSc1nc2n[nH]c(C)c2c(=N)n1-c1cccc(OC)c1	109% (inactive)

Compound	survival
COc1cccc(OCCSc2nc3ccccc3n2CC(=O)N2CCCCC2)c1	42% (active)
CCOc1ccc(-n2c(=O)c3c4c(sc3n(CC(=O)NC(C)CC)c2=O)CCC4)cc1 (configuration not stated)	142% (inactive)
CCCCOC(=O)c1ccc(Nc2nc3ccccc3c3nnc(C)n23)cc1	25% (active)
CC1CCN(S(=O)(=O)c2ccc3c(c2)N(CC(=O)NCCCN2CCCC(C)C2)C(=O)CS3)CC1 (configuration not stated)	75% (inactive)
CCc1ccc(Nc2nc3ccccc3nc2NS(=O)(=O)c2ccccc2)cc1	28% (active)
NC(=O)c1nc(-c2ccc(F)c(F)c2)nc2c1[nH]c(=O)n2-c1cccc(Cl)c1	86% (inactive)
COc1ccc(OCCn2c(C3CC(=O)N(c4ccc(F)cc4)C3)nc3ccccc32)cc1 (configuration not stated)	59% (active)
Cc1ccc(NC(=O)CN2C(=O)COc3ccc(S(=O)(=O)N4CCCCCC4)cc32)cc1Cl	67% (inactive)
CCc1cccc(CC)c1N(COC)C(=O)Cn1c(CC)nc2ccccc21	69% (inactive)
CCN(CC)c1cc(C)c2cc(NC(=O)/C=C/c3ccccc3OC(C)C)ccc2n1	71% (inactive)
Cc1ccc(CNC(=O)c2cc(=O)c3cc(C)c(C)cc3o2)cc1	77% (inactive)
CCN1C(C(=O)c2ccccc2)=C(OC(=O)c2ccc(OC)cc2)c2ccccc2S1(=O)=O	46% (active)
CCc1ccc(OCCn2c(C3CC(=O)N(Cc4ccc(F)cc4)C3)nc3ccccc32)cc1 (configuration not stated)	3% (active)
CC1(C)CC(=O)C2=C(C1)OC(N)=C(C#N)C2c1ccc2c(c1Cl)OCO2 (configuration not stated)	97% (inactive)
CCCN(C(=O)CCc1nc(-c2ccc(OC)cc2)no1)c1ccccc1F	3% (active)
Cc1ccn2c(Nc3ccccc3C)c(-c3ccncc3)nc2c1	85% (inactive)
CCOC(=O)c1c(NC(=O)Cn2nnc3ccccc32)sc2c1CCC(C)C2 (configuration not stated)	64% (inactive)
CCCC(O)c1nc2ccccc2n1CCCOc1ccc(Cl)cc1 (configuration not stated)	65% (inactive)
N#Cc1nc(-c2ccc(COc3ccc(Cl)cc3)o2)oc1N1CCCCC1	49% (inactive)

Compound	survival
CCCOc1ccc(CNC(=O)C2CCN(c3nc4ccccc4nc3C(F)(F)F)CC2)cc1	75% (inactive)
O=C(CN(c1ccc2c(c1)OCCO2)S(=O)(=O)c1ccccc1)NCc1ccco1	85% (inactive)
COc1cccc(OCCn2c(-c3ccc(Cl)cc3)nc3ccccc3c2=O)c1	51% (inactive)
Cc1ccc(NC(=O)c2oc3ccc(S(=O)(=O)N4CCOCC4)cc3c2C)c(C)c1	125% (inactive)
Cc1ccc2nc(-c3ccc(N4CCOCC4)cc3)c(Nc3ccccc3C)n2c1	71% (inactive)
COc1ccc(NC(=O)C(C)Sc2nc(C)cc(=O)[nH]2)cc1 (configuration not stated)	101% (inactive)
CC(=O)Nc1cccc(NC(=O)CCn2cnc3cc(C)c(C)cc32)c1	62% (inactive)
CN(C)CCNC(=O)c1ccc(Cn2c(SCc3ccc(F)cc3)nc3cccnc32)cc1	131% (inactive)
Cc1ccc(C)c(NC(=O)C(=O)NCCc2csc3nc(-c4ccccc4C)nn23)c1	109% (inactive)
CCOc1ccccc1C(=O)NCC(c1ccc(N(C)C)cc1)N1CCc2ccccc21 (configuration not stated)	102% (inactive)
CCOc1ccc(-c2nnc(SCC(=O)Nc3cccc(C#N)c3)o2)cc1	48% (active)
CCC1=NN(C(=O)Cc2ccccc2)C(O)(c2ccccc2)C1 (configuration not stated)	77% (inactive)
Cc1cccc(C(=O)NCC(c2cccs2)S(=O)(=O)c2cccs2)c1 (configuration not stated)	81% (inactive)
COc1ccccc1Cn1ccn(Cc2ccc(C)cc2)c(=O)c1=O	112% (inactive)
Cc1cccc(NC(=O)c2cc(S(=O)(=O)NCCc3ccccc3)ccc2F)c1C	73% (inactive)
CCOc1ccc(CCNC(=O)c2cc3sc(CC)cc3n2C)cc1OCC	55% (inactive)
Cc1cc(C(=O)OC(C)C)ccc1-c1ccc(C=C(C#N)C#N)o1	104% (inactive)
COc1cc(NC(=O)CSc2nc3nc(C)c(Cc4ccccc4)c(C)n3n2)cc(OC)c1	112% (inactive)
CCN(CC)CCCNC(=O)Cn1ncc2c3ccccc3n(Cc3ccccc3)c2c1=O	95% (inactive)
